“And” between values parts separate entries of the source, which are not always exact repeats. Equal values may be shown once. Inconclusive results are not listed. Entries that show only a call come without a potency. Some structures have more than one record in an assay (separate samples or runs), and their calls can disagree. The source made the active and inactive calls. Unless noted, calls come from the whole dose curve.
Key:
[1] = Nuclear factor erythroid 2-related factor 2/antioxidant responsive element (Nrf2/ARE) small molecule agonists: luciferase reporter gene qHTS assay in human keratinocytes (AID 1919969); note: nearly all actives have a fitted effect of over 35% in size; note: potency is the fitted concentration of half-maximal effect
[2] = target: Gonadotropin-releasing hormone receptor (Homo sapiens) (UniProt P30968); assay: Human gonadotropin-releasing hormone receptor (GnRHR) small molecule agonists, calcium flux assay in GnRHR-HEK293 cells (AID 1920063); note: nearly all actives have a fitted effect of over 35% in size
Gonadotropin-releasing hormone receptor (Homo sapiens), sequence (P30968 whole entry, looked up): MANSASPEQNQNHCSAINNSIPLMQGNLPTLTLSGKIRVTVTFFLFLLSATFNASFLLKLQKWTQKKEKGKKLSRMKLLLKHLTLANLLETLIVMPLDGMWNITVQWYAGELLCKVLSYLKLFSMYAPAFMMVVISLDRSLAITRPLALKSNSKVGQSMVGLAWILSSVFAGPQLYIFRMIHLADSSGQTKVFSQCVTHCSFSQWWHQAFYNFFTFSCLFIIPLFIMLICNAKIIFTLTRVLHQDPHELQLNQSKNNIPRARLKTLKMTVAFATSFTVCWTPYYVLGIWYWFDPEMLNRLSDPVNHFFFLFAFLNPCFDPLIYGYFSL
Outline: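 Agonist mode: compounds at 15 concentrations, in triplicate, went onto calcium dye-loaded GnRHR-HEK293 cells. Intracellular calcium was then followed as 480/540 nm fluorescence at 1 s intervals over 3 min.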

[3] = target: KiSS-1 receptor (Homo sapiens) (UniProt Q969F8); assay: Human kisspeptin (KISS1R) small molecule agonists, calcium flux assay in KISS1R-HEK293 cells (AID 1920064; active = well fitted activation curve with a large enough effect in the repeat runs)
KiSS-1 receptor (Homo sapiens), sequence (Q969F8 whole entry, looked up): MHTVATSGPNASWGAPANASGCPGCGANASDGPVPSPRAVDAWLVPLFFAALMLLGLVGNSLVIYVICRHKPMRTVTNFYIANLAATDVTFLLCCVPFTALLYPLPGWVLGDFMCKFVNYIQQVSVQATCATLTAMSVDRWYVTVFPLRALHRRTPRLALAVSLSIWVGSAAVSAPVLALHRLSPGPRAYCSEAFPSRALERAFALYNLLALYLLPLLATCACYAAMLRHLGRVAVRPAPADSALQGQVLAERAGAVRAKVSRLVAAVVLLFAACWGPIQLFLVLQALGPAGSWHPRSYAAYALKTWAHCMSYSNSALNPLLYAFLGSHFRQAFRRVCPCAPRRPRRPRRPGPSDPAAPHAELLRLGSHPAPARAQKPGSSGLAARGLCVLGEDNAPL
Outline: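 Agonist mode: intracellular calcium rise tracked at 1 s intervals over 3 min (480/540 nm) immediately after compound addition to dye-loaded KISS1R-HEK293 stable cells. Each compound tested at 15 concentrations in triplicate.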

[4] = G protein-coupled receptor (GPCR) small molecule agonists, calcium flux assay: HEK293 wild type cell line counter screen (AID 1920065)
Outline: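 Calcium flux counter screen: compound added in agonist mode at 15 concentrations in triplicate to dye-loaded parental HEK293 cells. Fluorescence (480/540) read kinetically for 3 min; ATP served as positive control.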

[5] = target: 5-hydroxytryptamine receptor 2A (Homo sapiens) (UniProt P28223); assay: 5-hydroxytryptamine receptor 2A (HTR2A) small molecule agonists, cell-based qHTS assay (AID 1963587); note: nearly all actives have a fitted effect of over 30% in size
5-hydroxytryptamine receptor 2A (Homo sapiens), sequence (P28223 whole entry, looked up): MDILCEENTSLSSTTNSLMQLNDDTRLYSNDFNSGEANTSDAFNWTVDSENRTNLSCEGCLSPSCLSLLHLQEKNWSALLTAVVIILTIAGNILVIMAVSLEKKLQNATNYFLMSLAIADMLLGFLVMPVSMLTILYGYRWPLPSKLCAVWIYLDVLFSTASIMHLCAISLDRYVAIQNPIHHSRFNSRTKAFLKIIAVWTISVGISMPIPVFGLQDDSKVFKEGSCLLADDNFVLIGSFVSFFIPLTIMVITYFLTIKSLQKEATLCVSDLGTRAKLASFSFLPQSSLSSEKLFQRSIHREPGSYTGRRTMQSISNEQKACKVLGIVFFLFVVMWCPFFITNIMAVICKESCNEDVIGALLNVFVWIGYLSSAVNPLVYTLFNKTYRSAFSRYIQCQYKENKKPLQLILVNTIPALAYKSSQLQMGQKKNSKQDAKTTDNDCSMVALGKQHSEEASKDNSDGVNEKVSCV
Outline: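 CHO cells stably expressing human HTR2A, plated 18 h, loaded with calcium dye 1 h at 37 C. Agonist mode: compounds added and intracellular calcium fluorescence recorded kinetically for 2 min at 1 sec intervals.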

[6] = target: Muscarinic acetylcholine receptor M1 (Homo sapiens) (UniProt P11229); assay: Cholinergic receptor muscarinic 1 (CHRM1) small molecule agonists, cell-based qHTS assay (AID 1963589); note: nearly all actives have a fitted effect of over 35% in size
Muscarinic acetylcholine receptor M1 (Homo sapiens), sequence (P11229 whole entry, looked up): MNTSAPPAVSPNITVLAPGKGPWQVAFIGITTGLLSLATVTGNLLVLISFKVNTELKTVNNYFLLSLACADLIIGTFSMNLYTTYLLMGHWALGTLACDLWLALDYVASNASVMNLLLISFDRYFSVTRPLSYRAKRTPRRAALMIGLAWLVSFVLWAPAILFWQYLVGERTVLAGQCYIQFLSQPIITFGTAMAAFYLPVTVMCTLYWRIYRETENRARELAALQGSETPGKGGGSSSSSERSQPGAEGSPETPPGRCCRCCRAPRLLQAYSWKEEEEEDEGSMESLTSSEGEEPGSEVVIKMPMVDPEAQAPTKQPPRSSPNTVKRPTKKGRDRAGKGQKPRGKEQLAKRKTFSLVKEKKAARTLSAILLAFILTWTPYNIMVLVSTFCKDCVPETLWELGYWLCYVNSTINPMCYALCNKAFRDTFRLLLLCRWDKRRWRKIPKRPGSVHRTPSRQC
Outline: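 Agonist-mode calcium-flux screen: compounds at 15 concentrations, three independent runs, were pin-transferred onto dye-loaded human CHRM1-CHO cells. Fluorescence was then recorded kinetically every second over minutes.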

[7] = target: Beta-2 adrenergic receptor (Homo sapiens) (UniProt P07550); assay: Adrenergic beta2 receptor (ADRB2) small molecule antagonists, cell-based qHTS assay (AID 1963592); note: nearly all actives have a fitted effect of over 50% in size; note: potency is the fitted concentration of half-maximal effect
Beta-2 adrenergic receptor (Homo sapiens), sequence (P07550 whole entry, looked up): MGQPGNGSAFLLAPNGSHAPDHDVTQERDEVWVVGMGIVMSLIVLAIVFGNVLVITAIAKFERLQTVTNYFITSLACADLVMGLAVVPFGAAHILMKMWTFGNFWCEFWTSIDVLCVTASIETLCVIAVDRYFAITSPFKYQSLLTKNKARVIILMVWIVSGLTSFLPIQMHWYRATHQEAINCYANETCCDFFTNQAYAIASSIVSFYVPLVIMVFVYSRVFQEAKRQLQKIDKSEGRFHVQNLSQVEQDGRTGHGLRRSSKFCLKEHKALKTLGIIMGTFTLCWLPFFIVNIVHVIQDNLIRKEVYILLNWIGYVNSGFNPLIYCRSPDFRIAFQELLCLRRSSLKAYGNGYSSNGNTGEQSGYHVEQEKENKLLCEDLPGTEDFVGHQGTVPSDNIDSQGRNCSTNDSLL
Outline: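 Assay format: CHO-ADRB2 cells, 18-20hr seeding at 37C/5% CO2, then compound plus 1nM isoproterenol agonist mix for 0.5hr RT. Homogeneous time-resolved fluorescence cAMP detection after 1hr, expressed as 665/615 nm ratio.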

[8] = target: Beta-2 adrenergic receptor (Homo sapiens) (UniProt P07550); assay: Adrenergic beta2 receptor (ADRB2) small molecule agonists, cell-based qHTS assay (AID 1963593);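 note: CHO cells stably overexpressing human ADRB2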
Outline: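 CHO cells stably over-expressing ADRB2 were plated overnight at 37C, then dosed with compounds plus a stimulation mix containing 100uM IBMX and 25uM Ro-20-1724 for 0.5hr at room temperature. cAMP was measured by HTRF competition, 1hr.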

[9] = target: D(2) dopamine receptor (Homo sapiens) (UniProt P14416); assay: Dopamine D2 receptor (DRD2) small molecule agonists, cell-based qHTS assay (AID 1963594); note: nearly all actives have a fitted effect of over 35% in size
D(2) dopamine receptor (Homo sapiens), sequence (P14416 whole entry, looked up): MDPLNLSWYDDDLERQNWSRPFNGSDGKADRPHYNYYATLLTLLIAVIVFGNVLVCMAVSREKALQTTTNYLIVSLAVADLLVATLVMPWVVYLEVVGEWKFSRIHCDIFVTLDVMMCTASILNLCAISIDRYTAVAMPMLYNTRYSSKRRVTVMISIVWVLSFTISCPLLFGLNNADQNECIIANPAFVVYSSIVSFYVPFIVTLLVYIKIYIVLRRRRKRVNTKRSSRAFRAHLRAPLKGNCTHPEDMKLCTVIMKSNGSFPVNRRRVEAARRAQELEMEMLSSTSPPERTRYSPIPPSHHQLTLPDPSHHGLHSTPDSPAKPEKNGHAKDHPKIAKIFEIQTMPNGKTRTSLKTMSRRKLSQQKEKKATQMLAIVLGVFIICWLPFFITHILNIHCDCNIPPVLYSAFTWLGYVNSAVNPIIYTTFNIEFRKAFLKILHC
Outline: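 HEK293 cells stably expressing human DRD2, pre-treated with PDE inhibitor Ro20-1724 (0.1 mM final) and compound 10 min at room temperature, then stimulated with NKH477 (200nM […]) for 30 min. cAMP read by HTRF (665/620 nm).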

[10] = target: D(2) dopamine receptor (Homo sapiens) (UniProt P14416); assay: Dopamine D2 receptor (DRD2) small molecule antagonists, cell-based qHTS assay (AID 1963595; active = well fitted inhibition curve with a large enough effect in the signal ratio in the repeat runs, with a control signal flat; the % refers to the signal ratio; note: potency is the fitted concentration of half-maximal effect)
Outline: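 HEK293 cells stably expressing DRD2 were preincubated with 0.1 mM Ro20-1724, then with compound for 10 min at room temperature. Cells were stimulated with 200 nM NKH477 plus 12 nM quinpirole for 30 min, and cAMP was read by HTRF.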

[11] = p53 small molecule agonists, cell-based qHTS assay with human liver microsomes (AID 1963577);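 note: p53 response element beta-lactamase reporter cells with liver microsomes plus NADPH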
Outline: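 p53RE-bla cells; 5 h settle, 37 C/5% CO2; cpd + HLM 0.5 mg/mL + NADPH 0.5 mg/mL (final); 16 h 37 C; LiveBLAzer 2 h RT dark; fluorescence readout.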

[12] = p53 small molecule agonists, cell-based qHTS assay with rat liver microsomes (AID 1963578)
Outline: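 Rat liver microsome activation: microsomes 0.5 mg/mL, NADPH 0.5 mg/mL final; p53RE-bla cells, 16 h 37 C; LiveBLAzer readout, 2 h RT dark.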

[13] = p53 small molecule agonists, cell-based qHTS assay with human liver microsomes: qHTS cell viability counter screen (AID 1963579); note: nearly all actives have a fitted effect of over 45% in size
Outline: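 Luminescent CellTiter-Glo read-out, 30 min at room temperature, gauged cytotoxicity in p53RE-bla cells exposed 16 h at 37 C to DMSO-dissolved compounds with metabolic activation by human liver microsomes and NADPH, each 0.5 mg/mL final.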

[14] = p53 small molecule agonists, cell-based qHTS assay with rat liver microsomes: qHTS cell viability counter screen (AID 1963580); note: nearly all actives have a fitted effect of over 45% in size; note: potency is the fitted concentration of half-maximal effect
Outline: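 Cytotoxicity counter screen: intracellular ATP measured by CellTiter-Glo luminescence in the same wells as the beta-lactamase reporter read, on HCT-116 p53RE-bla cells exposed 16 h at 37 C to compounds with rat liver microsomes and NADPH, each 0.5 mg/mL final.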

[15] = target: 5-hydroxytryptamine receptor 2A (Homo sapiens) (UniProt P28223); assay: 5-hydroxytryptamine receptor 2A (HTR2A) small molecule antagonists, cell-based qHTS assay (AID 1963586); note: nearly all actives have a fitted effect of over 45% in size
Outline: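 CHO cells stably expressing human HTR2A were plated for 18 h at 37 C, then loaded with calcium dye for 1 h. Compounds were preincubated 5 min at room temperature before DOI (4 nM solution) was added. Kinetic fluorescence was read for 3 min.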

[16] = target: Muscarinic acetylcholine receptor M1 (Homo sapiens) (UniProt P11229); assay: Cholinergic receptor muscarinic 1 (CHRM1) small molecule antagonists, cell-based qHTS assay (AID 1963588); note: nearly all actives have a fitted effect of over 40% in size
Outline: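 Compounds were tested at 15 concentrations in three independent runs. Dye-loaded CHRM1-CHO cells were exposed 5 min at room temperature before stimulation by acetylcholine added at 50nM. Intracellular calcium was read kinetically on FDSS for 3 min.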

[17] = cAMP Responsive Elements (CRE) small molecule antagonists, cell-based qHTS assay (AID 1963591; active = well fitted inhibition curve with a large enough effect in the signal ratio in the repeat runs, not every such curve was filed as active; the % refers to the signal ratio)
Outline: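 Antagonist mode: compounds are added alongside the adenylyl cyclase activator NKH477 (0.25 uM final) to CRE-bla HEK293T cells for 3 h. LiveBLAzer FRET substrate, 2 h at room temperature, reports bla expression.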

[18] = p53 small molecule agonists, cell-based qHTS assay: qHTS cell viability counter screen (AID 1963581); note: nearly all actives have a fitted effect of over 45% in size
Outline: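 Counter screen read by CellTiter-Glo luminescence (ATP content, 30 min at room temperature), run in the same wells as the beta-lactamase reporter read. HCT-116 p53RE-bla cells saw compounds for 16 h at 37 C.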

[19] = cAMP Responsive Elements (CRE) small molecule agonists, cell-based qHTS assay (AID 1963590)
Outline: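 Agonist mode: compound added to CRE-bla HEK 293T cells (2,000/well, 18 h after plating) for 3 h at 37 C/5% CO2. Reporter activity detected via FRET beta-lactamase substrate, 2 h room-temperature loading.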

[20] = p53 small molecule agonists, cell-based qHTS assay (AID 1963582; active = well fitted activation curve with a large enough effect in the signal ratio in the repeat runs, not every such curve was filed as active; the % refers to the signal ratio)
Outline: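 Read-out is beta-lactamase FRET fluorescence after 2 h at room temperature with LiveBLAzer B/G substrate. p53 response element-bla cells were treated 16 h at 37 C with compounds in DMSO, added 5 h after seeding.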

In the case of `CC(C)=CCOc1ccc(/C=C/C(=O)c2ccc(OCC=C(C)C)cc2OCC(=O)O)cc1`, the Potency [1] is reported as 26.6 µM (active), the Potency [2] is reported as “inactive” and the Potency [3] is reported as “inactive”. For the same compound, the Potency [4] was “inactive”, the Potency [5] was “inactive” and the Potency [6] was “inactive”. For the same compound, the Potency [7] was “inactive”, the Potency [8] was “inactive” and the Potency [9] was “inactive”. For the same compound, the Potency [10] was “inactive”.

In the case of `CC(=O)CC(=O)c1ccccc1`, the Potency [1] is reported as 54.8 µM (active), the Potency [2] is reported as “inactive” and the Potency [3] is reported as “inactive”. The Potency [11] was “inactive”, the Potency [12] was “inactive” and the Potency [13] was “inactive”. For the same compound, the Potency [14] was “inactive”, the Potency [15] was “inactive” and the Potency [5] was “inactive”. The Potency [16] was “inactive”, the Potency [6] was “inactive” and the Potency [17] was “inactive”. For the same compound, the Potency [7] was “inactive”, the Potency [9] was “inactive” and the Potency [10] was “inactive”.

In the case of `OCCN1CCN(CCCN2c3ccccc3Sc3ccc(C(F)(F)F)cc32)CC1`, the Potency [1] is reported as “inactive”, the Potency [2] is reported as “inactive” and the Potency [3] is reported as “inactive”. For the same compound, the Potency [11] was “inactive”, the Potency [12] was “inactive” and the Potency [13] was “inactive”. The Potency [14] was “inactive”, the Potency [18] was “inactive” and the Potency [19] was “inactive”. For the same compound, the Potency [17] was “inactive”, the Potency [7] was 10.6 µM (active) and the Potency [9] was “inactive”.

In the case of `Oc1c(I)cc(Cl)c2cccnc12`, the Potency [1] is reported as 2.16 µM (active) and 3.35 µM (active), the Potency [2] is reported as “inactive” and the Potency [3] is reported as “inactive”. The Potency [11] was “inactive”, the Potency [13] was “inactive” and the Potency [14] was 14.1 µM (active). The Potency [18] was “inactive”, the Potency [20] was “inactive” and the Potency [15] was “inactive”. For the same compound, the Potency [5] was “inactive”, the Potency [16] was “inactive” and the Potency [6] was “inactive”. The Potency [19] was “inactive”, the Potency [17] was “inactive” and the Potency [7] was “inactive”. For the same compound, the Potency [9] was “inactive” and the Potency [10] was “inactive”.

For `Cc1ccc(-c2cc(C(F)(F)F)nn2-c2ccc(S(N)(=O)=O)cc2)cc1`, the Potency [1] was “inactive”, the Potency [2] was “inactive” and the Potency [3] was “inactive”. The Potency [13] was “inactive”, the Potency [14] was 36.2 µM (active) and inactive and the Potency [18] was “inactive”. The Potency [7] was 60.9 µM (active), the Potency [8] was “inactive” and the Potency [9] was “inactive”. For the same compound, the Potency [10] was 60.9 µM (active) and inactive.

For `O=C(c1ccc(F)cc1)C1CCN(CCn2c(=S)[nH]c3ccccc3c2=O)CC1`, the Potency [1] was 23.7 µM (active), the Potency [2] was “inactive” and the Potency [4] was “inactive”. The Potency [11] was “inactive”, the Potency [12] was “inactive” and the Potency [13] was “inactive”. The Potency [14] was “inactive”, the Potency [18] was “inactive” and the Potency [20] was “inactive”. The Potency [6] was “inactive”, the Potency [7] was 29.8 µM (active) and the Potency [9] was “inactive”.

For `CCN(CC)CCNC(=O)COc1ccc(OC)cc1`, the Potency [1] was “inactive”, the Potency [2] was “inactive” and the Potency [3] was “inactive”. The Potency [12] was “inactive”, the Potency [13] was “inactive” and the Potency [14] was “inactive”. The Potency [20] was “inactive”, the Potency [15] was “inactive” and the Potency [5] was “inactive”. For the same compound, the Potency [16] was “inactive”, the Potency [6] was “inactive” and the Potency [19] was “inactive”. The Potency [7] was “inactive”, the Potency [8] was “inactive” and the Potency [9] was “inactive”. For the same compound, the Potency [10] was “inactive”.

For `CCCC1C(CC)=CC(CC)=CN1c1ccccc1` (stereo not given), the Potency [1] was 61.1 µM (active), the Potency [2] was “inactive” and the Potency [3] was “inactive”. The Potency [11] was “inactive”, the Potency [12] was “inactive” and the Potency [18] was “inactive”. The Potency [15] was “inactive”, the Potency [5] was “inactive” and the Potency [16] was “inactive”. The Potency [6] was “inactive”, the Potency [7] was “inactive” and the Potency [9] was “inactive”. For the same compound, the Potency [10] was “inactive”.

Reference: PubChem BioAssay (Tox21)
